Out of some 6,700 compounds screened, fewer than 10 were called active.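 How the source made its calls: active means mean percent activation across replicates above the confirmation screen cutoff of 4.91%; inactive means the rest.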 Not all results are given here.
target: G-protein coupled receptor 151 (Homo sapiens) (UniProt Q8TDV0); assay: GPR151 agonism via beta-arrestin recruitment – cell-based, PathHunter beta-arrestin, luminescence, confirmation (AID 1508609); conditions: GPR151 PathHunter beta-arrestin cells, 90 min, at 11.2 µM, active compounds read high, % of EA-reagent control over plate median
Sequence (Q8TDV0 whole entry, looked up): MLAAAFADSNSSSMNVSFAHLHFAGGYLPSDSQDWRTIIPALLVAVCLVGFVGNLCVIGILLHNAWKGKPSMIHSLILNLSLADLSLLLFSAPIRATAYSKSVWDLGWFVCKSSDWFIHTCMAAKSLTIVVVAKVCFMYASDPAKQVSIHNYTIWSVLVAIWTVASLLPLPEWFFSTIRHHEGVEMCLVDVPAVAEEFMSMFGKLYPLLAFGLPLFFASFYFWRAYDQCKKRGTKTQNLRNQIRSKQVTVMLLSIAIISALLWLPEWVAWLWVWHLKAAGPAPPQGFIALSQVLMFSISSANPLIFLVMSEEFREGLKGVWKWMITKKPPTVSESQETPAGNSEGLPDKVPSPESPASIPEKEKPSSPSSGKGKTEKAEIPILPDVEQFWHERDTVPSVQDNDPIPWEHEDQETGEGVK

activation, inactive:
Cc1nnc(SCC(=O)NCc2ccccc2)s1 -1.41%
CCN(CC)c1nc(Nc2cc(OC)c(OC)c(OC)c2)nc(N2CCOCC2)n1 -0.81%
COc1ccc2c(c1)C=C(CN1CCN(CC3CCCCC3)C(CCO)C1)CO2 (stereo unspecified) 0.99%
COc1ccc(OC)c(NC(=O)CN(c2cccc(C)c2C)S(C)(=O)=O)c1 -1.37%
CCc1cc2c(=O)c(-c3ccc4c(c3)OCCCO4)coc2cc1OC(=O)N1CCOCC1 -0.64%
COc1cc(Nc2cc(N3CCN(c4ccc(F)cc4)CC3)c3noc4c3c2C(=O)c2ccccc2-4)cc(OC)c1OC -0.64%
O=CN1CCN(CCC(=O)Nc2ccccc2)CC1 1.05%
CC1(C(=O)Nc2cccc(C(F)(F)F)c2)CC2c3ccccc3C1c1ccccc12 (stereo unspecified) 0.28%
C=CCN(c1ccc(C(=O)Nc2ccc(OCc3ccccc3)cc2)cc1)S(C)(=O)=O -0.47%
O=C(COc1ccc(S(=O)(=O)NCCc2ccccc2)cc1)NC1CC1 -1.2%
COc1cc(NC(=O)C2CC(c3ccccc3O)=NO2)c(OC)cc1Cl (stereo unspecified) 0.24%
CCCCCC(=O)N/N=C(/C)c1ccc(O)cc1O 0.98%
CCOC(=O)c1sc(NC(=O)CSc2ncccn2)c(C#N)c1C -0.62%
O=C(Cn1nnc2ccccc21)N/N=C/c1c(O)ccc2ccccc12 0.12%
CC(C)CCSc1nc2c(c(=O)n1Cc1ccco1)C1(CCCCC1)Cc1ccccc1-2 0.06%
CN1CCN(c2ccc(-c3nc4ccc(C(=O)NCc5nc6ccccc6[nH]5)cc4s3)cc2)CC1 -0.31%
COc1cccc(C(=O)Nc2sc3c(c2C(N)=O)CCCCCC3)c1 0.1%
COc1ccc(N2C(=O)C3CCCN3C2c2cccc(OC)c2)cc1 (stereo unspecified) -1.45%
CCOc1ccc(/C=C2N=C(/C=C/c3cccc(Cl)c3Cl)OC\2=O)cc1 -0.04%
CCN(CC)S(=O)(=O)c1ccc(N2CCCC2)c(NC(=O)c2ccc([N+](=O)[O-])o2)c1 0.12%
COCCN1C(=O)CC(CC(=O)NCc2nc3ccccc3[nH]2)(c2ccccc2C)C1=O (stereo unspecified) 0.82%
CCc1nn(CCCN2CCN(c3cccc(Cl)c3)CC2)c(=O)n1CCOc1ccccc1 0.13%
CCOC(=O)c1sc2nc(SCC(=O)N(C)Cc3ccccc3)n(Cc3ccc4c(c3)OCO4)c(=O)c2c1C -1.12%
COc1ccccc1C(=O)N/C(=C\c1ccc2c(c1)OCO2)C(N)=O -0.62%
O=C(N/N=C/c1cccc(Cl)c1Cl)c1cccs1 -1.68%
Cc1ccc(NCC(=O)N/N=C\c2ccc(I)o2)cc1 -0.49%
CC1CCN(CC(=O)Nc2ccccc2Cl)CC1 0.1%
CCCOc1ccc([N+](=O)[O-])cc1C=C1C(=O)NC(=O)NC1=O -0.34%
COc1ccc(OC)c(NC(=O)CSc2nnc3[nH]c(=O)c(C)c(C)n23)c1 -0.4%
COc1ccc(C(=O)Cc2cc3ccccc3oc2=O)c(OC)c1 -0.78%
CCc1ccc(-c2ccc(C3CCC(CC)CC3)cc2)nc1 (stereo unspecified) -0.84%
CCc1ccc(S(=O)(=O)NCCOc2cc(N3CCOCC3)ncn2)cc1 0.53%
CCOC(=O)C1=C(CC)OC(N)=C(C#N)C1c1ccc(C(F)(F)F)cc1 (stereo unspecified) -0.53%
CCC[C@@H]1NC(=O)[C@@H]2C[C@H](NCc3nc(-c4ccc(F)cc4)cs3)CN2C1=O 0.46%
CC(C)CC(C(=O)Nc1cccc([N+](=O)[O-])c1)N1C(=O)c2ccccc2C1=O (stereo unspecified) 0.6%
COc1ccc(C(=O)COC(=O)C(Cc2ccccc2)NC(=O)c2ccco2)cc1 (stereo unspecified) 0.8%
CCC1(c2ccc(Cl)cc2Cl)NC(=S)N(c2ccc(C)c(C)c2)N1 (stereo unspecified) 0.75%
CCC(C(=O)N1CCCCC1)n1c(C)c2cnn(-c3ccccc3)c(=O)c2c1C (stereo unspecified) -0.56%
Cc1ccc2cc(C#N)c(SCCO)nc2c1 0.26%
COc1ccc(/C=C(\C#N)C(=O)Nc2cccc(S(=O)(=O)N3CCCCC3)c2)cc1 -1.24%
Cc1ccc(Nc2nc(-c3ccccn3)cs2)cc1C -1%
CC(C)(C)NC(=O)Cc1coc2ccc3ccccc3c12 0.92%
COc1ccc(/C=C(\C#N)C(=O)Nc2ccc(F)cc2)c(OC)c1 0.7%
Cc1ccc(-n2cc(-c3ccccc3)c3c(N4CC(C)OC(C)C4)ncnc32)cc1 (stereo unspecified) 0.03%
COc1cc(/C=N/N=C2/NC(=O)CS2)ccc1OC(=O)c1ccccc1C -0.88%
O=C(CN1C(=O)S/C(=C\c2ccc(Cl)s2)C1=O)Nc1ccccc1F -1.03%
CO[C@@H]1COC(=O)[C@@H](C)COC(=O)[C@H](C)NC(=O)C/C=C/[C@H]1C 0.63%
Cn1c2ccccc2c2nnc(SCC(=O)Nc3ccc(NC(=O)C4CC4)cc3)nc21 0.69%
Cc1nn(C)c(C)c1-c1nc2ncnc(NCCO)c2[nH]1 -0.32%
CCc1nnc2n1N(C(C)=O)C(c1ccc3c(c1)CCCC3)=C(C(C)=O)S2 0.79%
CC(C)(C)OC(=O)N1CCC[C@H](Cn2cc(C(=O)O)nn2)C1 0.63%
Cc1nc2cc(C(=O)NCc3ccc4c(c3)OCO4)ccc2n1-c1ccc(OCc2ccccc2)cc1 -1.41%
CCCCNC(=O)C1(c2ccc(OC)cc2)CCOCC1 -0.13%
CCC(=O)N(CCC(Cc1ccccc1)c1ccc2c(c1)OCO2)Cc1ccc(OC(C)C)cc1 (stereo unspecified) 1.24%
CC(C)c1ccc(Nc2nccn3c(-c4cccc(CO)c4)cnc23)cc1 1.58%
Cc1ccc(S(=O)(=O)NCc2nc3nc(C)cc(C)n3n2)cc1 -1.42%
Nc1cc(=O)nc(SCC(=O)Nc2nccs2)n1-c1ccc(F)cc1 1.67%
c1ccc(NCc2cccc3ccccc23)nc1 -0.81%
COc1ccccc1C1C(C(N)=O)=C(C)Nc2nc(CCCO)nn21 (stereo unspecified) -0.72%
CC1CCN(C(=O)C(NS(=O)(=O)c2ccc3c(c2)oc(=O)n3C)C(C)C)CC1 (stereo unspecified) 0.12%
Cc1cc(=O)[nH]c(SCC(=O)Nc2cccc3ccccc23)n1 -0.05%
COc1cccc(C2SCC(=O)N2c2cccc(C)c2)c1OC (stereo unspecified) 0.31%
CC(C)(C)C1CCC(=NNC(=O)C(=O)NCCc2ccccc2)CC1 (stereo unspecified) 1.36%
C#CCOc1ccc(Br)cc1/C=C1\NC(=S)N(C)C1=O -0.05%
Cc1ccc(NC(=O)CCn2c(=O)oc3ccccc32)cc1Cl 0.81%
C(=N\N1CCN(c2ccccn2)CC1)/C1=C(N2CCOCC2)C(=C/c2ccccc2)/CC1 0.86%
CC(C)(C)C1(O)CCN2C[C@H]3c4ccccc4CCc4cccc(c43)[C@@H]2C1 (stereo partly specified) -0.56%
CCOCCCNC(=O)NC1CCN(c2nc3ccccc3s2)CC1 0.63%
CCOC(=O)Cc1coc(NC(=O)c2ccc(Cl)cc2)n1 1.26%
CC(C)C(=O)NNS(=O)(=O)c1ccc([N+](=O)[O-])cc1 -0.02%
N#Cc1ccc(N2CCN(CCCNC(=O)Nc3ccccc3)CC2)cc1 -0.19%
O=C1Cc2cc(S(=O)(=O)Nc3cccc(Cl)c3)cc3c2N1CCC3 0.12%
COc1cccc(NC(=O)CN(C)S(=O)(=O)c2ccc3c(c2)SCC(=O)N3)c1 -0.01%
CCNc1nc(NC(C)C)nc(OCCOC(C)=O)n1 -0.68%
OCc1ccccc1CNc1ccc(F)cc1 0.05%
COCCNCCOc1ccc(C(C)(C)C)cc1 -1.21%
CCN(CC)C1CCN(C(=O)c2cc(COc3ccc4ncccc4c3)on2)C1 (stereo unspecified) -1.18%
COc1ccc(-c2cc(N)n(S(=O)(=O)c3ccccc3)n2)c(OC)c1 -0.31%
COc1cc2nc(-c3ccc4c(c3)C(=O)N(CCC(C)C)C4=O)oc(=O)c2cc1OC 0.42%
COc1ccc(Nc2nc(-c3ccc(F)cc3)cs2)c(OC)c1 -0.04%
CCCN1C(=O)c2ccc(C(=O)Nc3ccc(C(C)=O)cc3)cc2C1=O 0.09%
CC(C(=O)NCCN1CCOCC1)n1c2ccccc2c2cn[nH]c(=O)c21 (stereo unspecified) -0.57%
c1ccc2sc(-c3cnc4ccc(NC5CCOCC5)nn34)cc2c1 -1.36%
O=C(COc1ccc(Br)cc1CO)NCC(F)(F)F 0.36%
CCOc1ccc(NC(=O)N2CCN(CC)CC2)cc1 0.34%
CCc1ccc(N2N=C(C)/C(=C\c3ccc(-c4ccc5c(c4)C(=O)NC5=O)o3)C2=O)cc1 -0.14%
O=S(=O)(NCc1csc(-c2cccnc2)n1)c1ccc2ccccc2c1 0.68%
CCN1/C(=C/c2ccc3cc(C)ccc3[n+]2CC)Sc2ccc(-c3ccccc3)cc21 -0.55%
Cc1ccc(NC(=O)Cn2cc(-c3ccccc3)c(N3CCOCC3)n2)c(C)c1 -0.77%
CC1CCCCN1C(=O)c1cc2c(=O)n(C)c3ccccc3c2s1 (stereo unspecified) 0.54%
COc1cccc(/C=C2/C(=O)NC(=O)N(c3ccccc3F)C2=O)c1 0.99%
